From PubChem BioAssay (NCATS)
Records with an inconclusive call do not appear. Active and inactive are the calls of the source. Unless noted, the call rests on the fitted dose curve; in most records, active means well fitted curve in the direction sought with a large enough effect; inconclusive means small, poorly fitted or top-dose-only effect, or another doubt; inactive means no such curve, though single readings can be large; an effect the other way counts as inactive or inconclusive.

Assays:
[1] = molecular target: Estrogen receptor (Homo sapiens) (UniProt P03372); assay: qHTS assay for small molecule antagonists of estrogen receptor alpha signaling (AID 588513; active means well fitted curve in the direction sought with a large enough effect in the signal ratio, with a control signal flat, not every such curve was filed as active; the % refers to the signal ratio; further: potency means the concentration at half of the fitted maximal effect)
How it was run: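 Fluorescence from CCF4 substrate after 2 h at room temperature gave reporter activity; cells had been exposed to compound and 0.5nM 17-beta-estradiol for 18 h at 37 C. Hill-equation fitting yielded IC50 and maximal response.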

[2] = qHTS assay for environmental chemicals that activate the Aryl hydrocarbon Receptor (AhR) signaling pathway (AID 651777); details: 1A2-DRE human hepatoma cells, luciferase, 24 h; activation: stronger effect = higher value; further: % of control where 0% means no effect; nearly all actives have a fitted effect of over 15% in size
How it was run: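 Measured luciferase activity, read 30 min after One-Glo addition at room temperature, from human hepatoma cells bearing a dioxin response element–CYP1A2 promoter reporter and exposed to compound for 24 hr at 37 C.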

[3] = molecular target: Peroxisome proliferator-activated receptor alpha (Homo sapiens) (UniProt Q07869); assay: qHTS assay for small molecule agonists of the peroxisome proliferator-activated receptor alpha (PPARalpha) signaling pathway (AID 651778); details: PathHunter PPARalpha complementation, chemiluminescence, 6 h; max response: stronger effect = higher value; further: % of control where 0% means no effect
How it was run: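 Enzyme-fragment complementation assay in which ligand-bound PPARalpha translocates and forms an active enzyme that generates chemiluminescence. Cells were plated overnight, exposed to compound for 6 hr at 37 C, and then given detection reagent for 60 min at room temperature.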

[4] = qHTS assay for small molecule agonists of the antioxidant response element (ARE) signaling pathway measured by Nrf2-dependant transcriptional activity (AID 720636; active means well fitted curve in the direction sought with a large enough effect in the repeat runs; an effect the other way counts as inactive or inconclusive;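 further: HepG2 cells with an ARE-driven luciferase reporter; % of control where 0% means no effect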)
How it was run: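 In HepG2 cells engineered with an Nrf2-responsive luciferase gene, ARE induction was quantified as luminescence after 16 hr compound treatment at 37 C.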

[5] = qHTS assay for small molecule agonists of the antioxidant response element (ARE) signaling pathway measured by Nrf2-dependant transcriptional activity - cell viability counter screen (AID 720653; active means well fitted curve in the direction sought with a large enough effect in the repeat runs; an effect the other way counts as inactive or inconclusive; further: potency means the concentration at half of the fitted maximal effect; on max response: on the % scale 0 is the no-effect control and ±100 the full control effect); details: ARE-bla HepG2 viability, CellTiter-Glo ATP luminescence, 16 h; max response: stronger effect = lower value
How it was run: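 ARE-bla HepG2 cells treated with compounds for 16 h at 37C; this counter screen measures viability as intracellular ATP by CellTiter-Glo luminescence after 30 min at room temperature.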

[6] = qHTS assay for cell viability of HEK293 cells (AID 743288); details: ATP luminescence (CellTiter-Glo), 18 h; max response: stronger effect = lower value; further: nearly all actives have a fitted effect of over 50% in size; further: potency means the concentration at half of the fitted maximal effect; on max response: on the % scale 0 is the no-effect control and ±100 the full control effect
How it was run: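 HEK293 parental, 2,000 cells/well; ≥5 h pre-incubation 37 C; pintool compound addition; 18 h, 37 C; CellTiter-Glo 30 min RT; luminescence read.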

[7] = qHTS assay for cell viability of the p53RE-bla HCT-116 cell line (AID 743292); further: nearly all actives have a fitted effect of over 55% in size; further: potency means the concentration at half of the fitted maximal effect
How it was run: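 Intracellular ATP of p53RE-bla HCT-116 cells measured by luciferase luminescence following 16 h compound incubation at 37 C; DMSO-only wells served as vehicle controls.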

[8] = molecular target: Peroxisome proliferator-activated receptor delta (Homo sapiens) (UniProt Q03181); assay: qHTS assay for small molecule agonists of peroxisome proliferator-activated receptor delta signaling (AID 588534; calls by dose curve;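 further: 0% = DMSO basal wells and 100% = positive control agonist at 10 µM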)
How it was run: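 Cells carrying a PPAR-delta beta-lactamase reporter were treated with compounds for 18 h at 37 °C in agonist mode. CCF4 fluorescence was read after 2 h; EC50 and efficacy from Hill fits.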

[9] = molecular target: Peroxisome proliferator-activated receptor gamma (Homo sapiens) (UniProt P37231); assay: qHTS assay for small molecule agonists of peroxisome proliferator-activated receptor gamma signaling (AID 588536; active means well fitted curve in the direction sought with a large enough effect in the signal ratio, with a control signal flat, not every such curve was filed as active; the % refers to the signal ratio;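 further: 0% = DMSO basal wells and 100% = rosiglitazone at 2 µM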)
How it was run: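 HEK293 UAS-bla reporter line, 1% charcoal/dextran FBS; titration, 16 h, 37 C; CCF4 loading 2 h RT; fluorescence 460/530 nm. Normalized to rosiglitazone 2 uM = 100%, DMSO = 0%.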

[10] = molecular target: Peroxisome proliferator-activated receptor gamma (Homo sapiens) (UniProt P37231); assay: qHTS assay for small molecule antagonists of peroxisome proliferator-activated receptor gamma signaling (AID 588537; active means well fitted inhibition curve with a large enough effect in the signal ratio, with a control signal flat, not every such curve was filed as active; the % refers to the signal ratio;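 further: reporter cells co-stimulated with 50 nM rosiglitazone agonist during compound treatment; % of control where 0% means no effect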)
How it was run: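 PPARγ-UAS-bla HEK293 cells (3000/well) in 1% charcoal/dextran-stripped FBS are treated with compound, then stimulated with 50 nM rosiglitazone for 16 h at 37 °C. Read-out is CCF4 β-lactamase fluorescence after 2 h at RT. IC50 comes from Hill fits normalised to rosiglitazone and DMSO.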

[11] = qHTS assay for small molecule agonists of retinoid X receptor alpha signaling (AID 588544; calls by dose curve;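 on activation: 0% = DMSO basal wells and 100% = reference agonist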); details: HEK293T RXRa-UAS-bla, beta-lactamase reporter, 18 h; 530 nm emission
[12] = molecular target: Retinoic acid receptor RXR-alpha (Homo sapiens) (UniProt P19793); assay: as above
[13] = molecular target: Thyroid hormone receptor beta (Homo sapiens) (UniProt P10828); assay: qHTS assay for small molecule agonists of thyroid hormone receptor beta signaling (AID 588545; calls by dose curve)
How it was run: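 In this cell-based screen, titrated compounds act on HEK 293 cells held in medium with 2% charcoal/dextran FBS, NEAA and pyruvate for 18 hrs at 37 C. Responses are expressed relative to T3 (10 nM) as 100% and basal DMSO as 0%.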

[14] = qHTS assay for small molecule antagonists of retinoid X receptor alpha signaling (AID 588546; active means well fitted inhibition curve with a large enough effect in the signal ratio, with a control signal flat, not every such curve was filed as active; the % refers to the signal ratio;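 further: cells stimulated with 9-cis-retinoic acid as agonist; on the % scale 0 is the no-effect control and ±100 the full control effect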); details: HEK293T RXRa-UAS-bla, beta-lactamase ratio, antagonist mode; measured here: W530 green channel, cytotoxicity proxy
How it was run: (§1)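 Beta-lactamase reporter inhibition, read as CCF4 fluorescence ratio (ex 405, em 460/530 nm) after 2 h at RT. HEK293T UAS-bla cells, 2500/well, were stimulated with 9-cis-RA at 500 or 100 nM final alongside test compound for 18 h at 37 C.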

[15] = molecular target: Retinoic acid receptor RXR-alpha (Homo sapiens) (UniProt P19793); assay: as above; details: HEK293T RXRa-UAS-bla, beta-lactamase ratio, antagonist mode
How it was run: as §1

[16] = qHTS assay for small molecule activators of the p53 signaling pathway (AID 651743; active means well fitted activation curve with a large enough effect in the signal ratio, not every such curve was filed as active; the % refers to the signal ratio; further: series mostly up to about 92 µM; % of control where 0% means no effect); details: HCT-116 p53RE-bla, beta-lactamase FRET ratio, 16 h; activation: stronger effect = higher value
How it was run: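 p53RE-bla HCT-116 cells carrying a beta-lactamase reporter under p53 response elements were exposed to compounds for 16 hours at 37 C. Reporter activity read as fluorescence after 2 hours at room temperature with LiveBLAzer B/G FRET substrate.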

Estrogen receptor (Homo sapiens), sequence (P03372 whole entry, looked up): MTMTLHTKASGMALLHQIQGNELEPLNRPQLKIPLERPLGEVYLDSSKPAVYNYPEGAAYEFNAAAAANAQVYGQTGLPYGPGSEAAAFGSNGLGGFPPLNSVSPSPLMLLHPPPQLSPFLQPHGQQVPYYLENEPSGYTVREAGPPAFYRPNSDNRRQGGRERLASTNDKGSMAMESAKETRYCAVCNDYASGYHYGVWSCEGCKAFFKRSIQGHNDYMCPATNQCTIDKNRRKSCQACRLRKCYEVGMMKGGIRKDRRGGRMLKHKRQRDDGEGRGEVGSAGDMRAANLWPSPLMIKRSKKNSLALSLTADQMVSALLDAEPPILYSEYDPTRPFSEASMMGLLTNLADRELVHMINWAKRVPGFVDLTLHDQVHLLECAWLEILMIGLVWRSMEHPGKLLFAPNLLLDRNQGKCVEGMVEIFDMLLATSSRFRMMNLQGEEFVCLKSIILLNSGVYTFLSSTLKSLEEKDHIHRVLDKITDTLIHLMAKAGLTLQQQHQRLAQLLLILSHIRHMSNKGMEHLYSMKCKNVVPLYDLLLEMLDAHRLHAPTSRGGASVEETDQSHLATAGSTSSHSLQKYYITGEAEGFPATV
Peroxisome proliferator-activated receptor gamma (Homo sapiens), sequence (P37231 whole entry, looked up): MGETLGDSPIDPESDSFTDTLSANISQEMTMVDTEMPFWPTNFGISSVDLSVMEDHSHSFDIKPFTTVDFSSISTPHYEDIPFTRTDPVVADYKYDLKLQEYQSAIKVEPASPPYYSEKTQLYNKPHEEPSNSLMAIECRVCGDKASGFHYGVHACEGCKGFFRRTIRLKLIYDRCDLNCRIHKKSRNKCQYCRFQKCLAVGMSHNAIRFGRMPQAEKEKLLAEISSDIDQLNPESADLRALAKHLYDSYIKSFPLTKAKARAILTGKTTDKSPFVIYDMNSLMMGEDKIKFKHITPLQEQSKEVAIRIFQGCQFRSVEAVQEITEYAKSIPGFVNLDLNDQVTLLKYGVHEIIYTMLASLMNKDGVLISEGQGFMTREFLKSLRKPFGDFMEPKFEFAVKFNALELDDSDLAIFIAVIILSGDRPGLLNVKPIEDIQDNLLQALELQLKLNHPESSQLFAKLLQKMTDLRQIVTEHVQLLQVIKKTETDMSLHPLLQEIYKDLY
Peroxisome proliferator-activated receptor alpha (Homo sapiens), sequence (Q07869 whole entry, looked up, the tested form may be a part): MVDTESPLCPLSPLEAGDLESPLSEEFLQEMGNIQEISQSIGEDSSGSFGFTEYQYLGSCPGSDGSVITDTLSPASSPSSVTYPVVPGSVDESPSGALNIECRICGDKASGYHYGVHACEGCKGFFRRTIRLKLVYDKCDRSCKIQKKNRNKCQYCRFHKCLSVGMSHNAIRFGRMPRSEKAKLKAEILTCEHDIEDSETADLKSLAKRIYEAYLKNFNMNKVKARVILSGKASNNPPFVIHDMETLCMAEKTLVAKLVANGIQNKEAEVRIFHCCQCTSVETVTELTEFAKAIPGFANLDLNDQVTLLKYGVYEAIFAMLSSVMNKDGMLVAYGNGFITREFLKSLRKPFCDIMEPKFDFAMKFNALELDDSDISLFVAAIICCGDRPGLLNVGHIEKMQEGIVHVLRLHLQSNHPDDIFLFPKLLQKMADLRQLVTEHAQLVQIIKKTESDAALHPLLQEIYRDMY
Retinoic acid receptor RXR-alpha (Homo sapiens), sequence (P19793 whole entry, looked up): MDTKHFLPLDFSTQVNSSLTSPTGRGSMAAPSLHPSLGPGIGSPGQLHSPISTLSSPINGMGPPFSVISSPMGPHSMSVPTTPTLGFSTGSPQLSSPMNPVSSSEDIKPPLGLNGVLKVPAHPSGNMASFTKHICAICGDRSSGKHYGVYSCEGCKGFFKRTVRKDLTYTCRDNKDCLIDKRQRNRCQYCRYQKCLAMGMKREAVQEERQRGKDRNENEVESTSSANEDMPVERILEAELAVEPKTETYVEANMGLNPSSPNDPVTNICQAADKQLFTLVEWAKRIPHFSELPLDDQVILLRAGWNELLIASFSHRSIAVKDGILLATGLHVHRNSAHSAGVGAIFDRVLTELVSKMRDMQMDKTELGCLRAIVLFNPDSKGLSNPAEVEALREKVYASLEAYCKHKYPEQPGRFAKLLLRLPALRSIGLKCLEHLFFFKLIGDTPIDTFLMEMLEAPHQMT
Peroxisome proliferator-activated receptor delta (Homo sapiens), sequence (Q03181 whole entry, looked up): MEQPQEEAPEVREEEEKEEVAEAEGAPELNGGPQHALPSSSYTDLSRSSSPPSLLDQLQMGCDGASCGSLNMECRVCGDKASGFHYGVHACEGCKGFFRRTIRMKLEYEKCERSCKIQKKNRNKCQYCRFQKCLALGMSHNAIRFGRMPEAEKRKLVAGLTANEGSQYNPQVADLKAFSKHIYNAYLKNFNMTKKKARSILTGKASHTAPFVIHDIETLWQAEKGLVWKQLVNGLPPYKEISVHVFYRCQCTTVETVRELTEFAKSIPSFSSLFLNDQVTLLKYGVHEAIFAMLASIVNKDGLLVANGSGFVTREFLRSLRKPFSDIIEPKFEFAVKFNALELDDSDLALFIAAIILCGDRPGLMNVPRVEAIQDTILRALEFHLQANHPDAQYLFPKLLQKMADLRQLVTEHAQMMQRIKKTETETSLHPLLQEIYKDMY
Thyroid hormone receptor beta (Homo sapiens), sequence (P10828 whole entry, looked up): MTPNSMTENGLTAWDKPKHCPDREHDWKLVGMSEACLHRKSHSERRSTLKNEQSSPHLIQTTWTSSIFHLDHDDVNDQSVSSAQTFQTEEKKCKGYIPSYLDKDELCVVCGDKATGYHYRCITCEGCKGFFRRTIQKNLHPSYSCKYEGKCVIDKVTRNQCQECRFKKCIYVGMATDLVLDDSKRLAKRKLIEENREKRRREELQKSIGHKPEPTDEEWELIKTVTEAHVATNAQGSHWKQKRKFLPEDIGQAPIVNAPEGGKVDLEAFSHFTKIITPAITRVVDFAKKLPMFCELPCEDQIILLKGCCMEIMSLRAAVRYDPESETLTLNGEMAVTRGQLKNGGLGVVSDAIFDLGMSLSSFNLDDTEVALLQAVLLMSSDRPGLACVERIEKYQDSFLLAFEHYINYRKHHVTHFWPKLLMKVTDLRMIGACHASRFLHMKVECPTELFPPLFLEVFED

CC1(C)CN=C(NN=C(/C=C/c2ccc(C(F)(F)F)cc2)/C=C/c2ccc(C(F)(F)F)cc2)NC1
active: Potency [1] 14.1 µM [inhibitor] | Potency [5] 25.1 µM | Potency [6] 44.7 µM | Potency [7] 50.1 µM
inactive: activation [2] -13.3% | max response [3] -2.05% | Potency [4]

CCCN(CCC)c1c([N+](=O)[O-])cc(C(F)(F)F)c(N)c1[N+](=O)[O-]
inactive: outcome [8]
active: Potency [1] 31.6 µM [inhibitor]

CCN(CC)C(=O)C(C)Oc1cccc2ccccc12 (stereo not given)
inactive: Potency [1] | outcome [8] | Potency [9] | Potency [10] | Potency [12] | Potency [13] | max response [15] -6.13% | activation [16] -0.234% | activation [2] 1.45% | max response [3] 0.442% | Potency [4] | max response [5] -4.78% | max response [6] -1.61% | Potency [7]
-20.3%: max response [14]
5.95%: max response [11]
